The test system of one test is MCC-13. Kind of test: qHTS assay to identify novel small-molecules to repurpose for Merkel cell carcinoma treatment (AID 1296009). Note: nearly all actives have a fitted effect of over 60% in size. Note: potency is the fitted concentration of half-maximal effect. Conditions: MCC and control cell lines, CellTiter-Glo viability, 72 h; series mostly up to 46 µM. In a few lines:
(§1)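 CellTiter-Glo luminescence after 72 hr compound exposure at 37 degree celsius gave cell viability. Libraries NPC and MIPE were run as 8- and 11-point dose responses; RLUs normalized to DMSO (negative) and no-cell (cytotoxicity) controls.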

The next test has as its system MCC-26. Described as above. The following applies: MCC and control cell lines, CellTiter-Glo viability, 72 h; series mostly up to 46 µM. An outline of the steps: as §1
A general note: ATP-based viability assays read luminescence as a measure of living cells.

The subject of another test is MKL-2. Described as above. The following applies: MCC and control cell lines, CellTiter-Glo viability, 72 h; series mostly up to 46 µM. In a few lines:
as §1

Another test concerns UISO. Described as above. Conditions: MCC and control cell lines, CellTiter-Glo viability, 72 h; series mostly up to 46 µM. In a few lines:
as §1

The subject of the next test is WaGa. The description is as above. Conditions: MCC and control cell lines, CellTiter-Glo viability, 72 h; series mostly up to 46 µM. An outline of the steps: as §1
Another test has as its system C33A. Kind of test: Primary qHTS to identify gynecologic anti-cancer compounds using libraries of approved drugs and bioactive compounds (AID 1345084). Note: nearly all actives have a fitted effect of over 55% in size. Note: potency is the fitted concentration of half-maximal effect. The following applies: Gynecologic cancer cell panel viability, ATPlite luminescence, 48 h; series mostly up to 57.5 µM. In a few lines: (§2)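 Cells, 1,000 per well, plated 16 h, then exposed 48 h at 37 C to compounds. Viability by ATPlite luminescence after 15 min at room temperature.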
(Quantitative high-throughput screening tests each substance at several concentrations.)

A further test concerns CAOV3. The description is as above. Conditions: Gynecologic cancer cell panel viability, ATPlite luminescence, 48 h; series mostly up to 57.5 µM. In a few lines:
as §2

For another test, the system named is CASKI. The description is as above. The following applies: Gynecologic cancer cell panel viability, ATPlite luminescence, 48 h; series mostly up to 57.5 µM. In a few lines:
as §2

The next test deals with Es-2. The description is as above. The following applies: Gynecologic cancer cell panel viability, ATPlite luminescence, 48 h; series mostly up to 57.5 µM. In a few lines:
as §2

The test system of another test is HeLa. The description is as above. The following applies: Gynecologic cancer cell panel viability, ATPlite luminescence, 48 h; series mostly up to 57.5 µM. An outline of the steps: as §2
Another test deals with Hek293T. Described as above. Conditions: Gynecologic cancer cell panel viability, ATPlite luminescence, 48 h, control line for the selectivity index; series mostly up to 57.5 µM. An outline of the steps: as §2
For another test, the system named is JEG-3. The test is described as above. Conditions: Gynecologic cancer cell panel viability, ATPlite luminescence, 48 h; series mostly up to 57.5 µM. In a few lines:
as §2

For the next test, the system named is OV90. Described as above. The following applies: Gynecologic cancer cell panel viability, ATPlite luminescence, 48 h; series mostly up to 57.5 µM. In a few lines: as §2
Another test concerns PA-1. The test is described as above. Conditions: Gynecologic cancer cell panel viability, ATPlite luminescence, 48 h; series mostly up to 57.5 µM. An outline of the steps: as §2
In another test the test system is Tov-21-G. The test is described as above. Conditions: Gynecologic cancer cell panel viability, ATPlite luminescence, 48 h; series mostly up to 57.5 µM. In a few lines: as §2
Another test has as its system Tov112D. The test is described as above. The following applies: Gynecologic cancer cell panel viability, ATPlite luminescence, 48 h; series mostly up to 57.5 µM. In a few lines:
as §2

In a further test the test system is MKL-1. Kind of test: qHTS assay to identify novel small-molecules to repurpose for Merkel cell carcinoma treatment (AID 1296009). Note: nearly all actives have a fitted effect of over 60% in size. Note: potency is the fitted concentration of half-maximal effect. The following applies: MCC and control cell lines, CellTiter-Glo viability, 72 h; series mostly up to 46 µM. In a few lines:
as §1

In another test the test system is NIH3T3. The test is described as above. The following applies: MCC and control cell lines, CellTiter-Glo viability, 72 h; at 44.8 µM (top of the series) unless noted. In a few lines: as §1
The test system of a further test is SKOV3. The experiment in a line: Primary qHTS to identify gynecologic anti-cancer compounds using libraries of approved drugs and bioactive compounds (AID 1345084). Note: nearly all actives have a fitted effect of over 55% in size. Note: potency is the fitted concentration of half-maximal effect. Conditions: Gynecologic cancer cell panel viability, ATPlite luminescence, 48 h; series mostly up to 57.5 µM. An outline of the steps: as §2
Test [1] is described as follows: Drug repurposing screens with cells derived from glioblastoma tumor samples (AID 1345199). Note: nearly all actives have a fitted effect of over 40% in size. Conditions: GBM patient neurospheres viability, ATP luminescence, 48 h; Potency: tumour line A unless noted; series mostly up to 45.9 µM. In a few lines: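 Primary testing used CD133+ neurospheres from four GBM patients, seven concentrations, 48 h exposure and ATP-based viability; confirmation added three slower-growing patient lines.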

Inconclusive results are not listed. Active and inactive are the calls of the source. Calls come from the whole dose curve; as a rule, active = well fitted curve in the direction sought with a large enough effect; inconclusive = small, poorly fitted or top-dose-only effect, or another doubt; inactive = no such curve, though single readings can be large; an effect the other way counts as inactive or inconclusive.

For the compound `Cc1[nH]nc2ccc(-c3cncc(OC[C@@H](N)Cc4c[nH]c5ccccc45)c3)cc12`, the Potency with MCC-13 is 2350 nM (active); in the test with MCC-26 it was 3720 nM (active); in the test on MKL-2, 3720 nM (active); with UISO, 235 nM (active); in the test with WaGa it was 833 nM (active); in the test with C33A it was 316 nM (active). For the same compound, the Potency in the test on CAOV3 is 1120 nM (active); in the test on CASKI it was 2820 nM (active); in the test on Es-2, 1780 nM (active); with HeLa, 891 nM (active); in the test on Hek293T, 631 nM (active); in the test with JEG-3, 2820 nM (active). The Potency with OV90 was 5620 nM (active); in the test on PA-1 it was 794 nM (active); in the test with Tov-21-G, 708 nM (active); in the test on Tov112D, 1000 nM (active).
For the compound `CC(=Cc1csc(C)n1)[C@@H]1C[C@H]2O[C@]2(C)CCC[C@H](C)[C@@H](O)[C@@H](C)C(=O)C(C)(C)[C@@H](O)CC(=O)O1`, the Potency result with MCC-13, in the test with MKL-1, in the test on MKL-2 and with WaGa was “inactive” in each case.
Turning to `Cc1ccccc1-n1c(Cn2ncc3c(N)ncnc32)nc2cccc(C)c2c1=O`, the Potency in the test on MCC-13 was 13200 nM (active); in the test with UISO, 1320 nM (active). Also, the Potency result in the test with MKL-2, in the test with C33A, with CAOV3, with CASKI, in the test on Es-2 and in the test on HeLa was “inactive” each time. Further, the Potency result in the test on Hek293T, in the test on JEG-3, in the test on OV90, in the test on PA-1, in the test on SKOV3 and in the test on Tov-21-G was “inactive” each time. Further, the Potency result with Tov112D is “inactive”. In addition, the compound was classed as inactive with NIH3T3.
In the case of `NC1=NC(=O)N2CC12` (stereo not given), the Potency result (with MCC-13; in the test with MCC-26; in the test with MKL-1; in test [1]) was “inactive” in each case. Besides, in the test with NIH3T3, the outcome was inactive.
`Cc1nc(-c2ccc(-c3ccc(C(=O)N4CCc5cc6c(cc54)C4(CCN(C)CC4)CO6)cc3)c(C)c2)no1`: the Potency entry with MCC-13, in the test with MKL-1, in the test with MKL-2, in the test on UISO and with WaGa was “inactive” throughout.
`CC(O)=C(C#N)C(=O)Nc1cc(Br)ccc1Br`: the Potency result in the test on MCC-13, in the test on MCC-26, in the test with MKL-1, in the test on UISO and with WaGa was “inactive” throughout.
Regarding `CC(C)N[C@@H]1CCn2c(=O)[nH]c3cccc(c32)[C@@H]1O`, the Potency entry with MCC-13, in the test on MCC-26 and with UISO was “inactive” each time.
Consider `Oc1ccc2c3c1O[C@H]1[C@@H](O)C=C[C@H]4[C@@H](C2)NCC[C@@]341`, for which the Potency result in the test with MCC-13, with MCC-26, with UISO, in the test on C33A, in the test with CAOV3 and with CASKI was “inactive” each time. Further, the Potency result in the test on Es-2, in the test on HeLa, with Hek293T, in the test on JEG-3, with OV90 and in the test on PA-1 was “inactive” each time. Also, the Potency result (in the test on SKOV3; in the test with Tov-21-G; in the test on Tov112D; in [1]) was “inactive” each time. For the same compound, the Potency with WaGa is 25000 nM (active).
In the case of `CCCCCCCCc1ccc(O)cc1`, the Potency entry in the test on MCC-13, in the test with MCC-26, with CASKI, in the test with Es-2, in the test on HeLa and with Hek293T was “inactive” in each case. In addition, the Potency entry (in the test with JEG-3; in the test with OV90; in the test with SKOV3; with Tov112D; in [1]) was “inactive” each time. Besides, the Potency was 43700 nM (active) with WaGa and 25100 nM (active) with C33A.
Turning to `CCCCCCCCCCCCCCCC[N+](C)(C)C`, the Potency in the test on MCC-26 was 26600 nM (active); in the test with MKL-1, 944 nM (active); in the test on MKL-2, 750 nM (active); in the test on WaGa it was 2370 nM (active); with CASKI, 20000 nM (active); in the test with SKOV3, 28200 nM (active). Further, the Potency in the test on Tov-21-G was 7940 nM (active).
As for `Nc1ccc([N+](=O)[O-])cc1`, the Potency result with C33A, with CAOV3, in the test on CASKI, in the test on HeLa, in the test with Hek293T and in the test with JEG-3 was “inactive” each time. The Potency result in the test on OV90, in the test with PA-1, in the test on Tov-21-G and in the test on Tov112D was “inactive” each time.
Turning to `COc1cc([C@@H]2c3cc4c(cc3[C@@H](O)C3COC(=O)C32)OCO4)cc(OC)c1O` (stereo not given in full), the Potency is 2350 nM (active) in the test on MKL-1, 52.6 nM (active) in the test with UISO and 52.6 nM (active) with WaGa.
Consider `CC(=O)NCCc1c[nH]c2ccccc12`, for which, in the test on NIH3T3, the outcome was “inactive [at 92 µM]”. In addition, the Potency result with C33A, with CAOV3, in the test on CASKI, in the test with Es-2, in the test with HeLa and in the test on Hek293T was “inactive” in each case. In addition, the Potency entry in the test on JEG-3, in the test with OV90, with PA-1, in the test on SKOV3, in the test with Tov-21-G and in the test with Tov112D was “inactive” each time.
In the case of `Cc1ccccc1-n1c(Cn2cnc3c(N)ncnc32)nc2cccc(C)c2c1=O`, the Potency is 6620 nM (active) with MCC-26 and 3720 nM (active) in the test with UISO. Further, the Potency result with C33A, in the test on CASKI, in the test with Es-2, in the test on HeLa, with Hek293T and in the test on JEG-3 was “inactive” throughout. The Potency result in the test with OV90, in the test on PA-1, in the test with SKOV3, with Tov-21-G and in the test on Tov112D was “inactive” in each case.
For the compound `CC(C)[C@]12O[C@H]1[C@@H]1O[C@]13[C@]1(O[C@H]1C[C@H]1C4=C(CC[C@@]13C)C(=O)OC4)[C@@H]2O`, the Potency was 708 nM (active) in the test with C33A; 199 nM (active) in the test with CASKI; 100 nM (active) in the test with Es-2; 158 nM (active) with HeLa; 100 nM (active) with PA-1; 100 nM (active) in the test on Tov112D.
`C[C@@H]1CC[C@@]2(OC1)O[C@H]1C[C@H]3[C@@H]4CC=C5C[C@@H](O[C@@H]6O[C@H](CO)[C@@H](O[C@@H]7O[C@@H](C)[C@H](O)[C@@H](O)[C@@H]7O)[C@H](O)[C@@H]6O[C@@H]6O[C@@H](C)[C@H](O)[C@@H](O)[C@@H]6O)CC[C@]5(C)[C@@H]4CC[C@]3(C)[C@@H]1[C@H]2C`: the Potency with MCC-26 is 10500 nM (active); with MKL-2, 6620 nM (active).
On to `CCCCc1ccc(C(=O)O)nc1`, for which, in test [1], the Potency result is “inactive”.
Regarding `C/C=C(/C)C(=O)O[C@H]1C(C)=C2[C@H]([C@@H]1OC(=O)CCCCCCC)[C@@](C)(OC(C)=O)C[C@H](OC(=O)CCC)[C@@]1(O)[C@H]2OC(=O)[C@@]1(C)O`, the Potency was 20000 nM (active) in the test on C33A; 316 nM (active) in the test with Es-2; 447 nM (active) with HeLa; 447 nM (active) with JEG-3; 158 nM (active) in the test with PA-1; 501 nM (active) in the test on Tov112D.
As to `N=c1c2c(-c3ccccc3)c(-c3ccccc3)n(Cc3ccccc3)c2ncn1C1CCC(O)CC1` (stereo not given), the Potency result in the test with MCC-26 is “inactive”. The Potency with MKL-1 is 18700 nM (active); with MKL-2 it was 14800 nM (active); in the test on UISO, 3720 nM (active); in the test with WaGa, 2640 nM (active).

For the origin of these results see PubChem BioAssay (NCATS).
